Where “and” joins values, the source holds several entries; their conditions need not be identical. Equal values may be shown once.
Assay: anti-His antibody binders, primary screen, artefact control for SMM control protein annotation, biochemical, small-molecule microarray, 635 nm fluorescence (AID 1128);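 note: score merges feature fluorescence with signal-to-noise for each printed compound spot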
Conditions: anti-His Alexa647 antibody binding, higher = more signal

Structure (SMILES) | composite z-score
C=CCN(CCCCC)C(=O)C(c1cccs1)N(CCOCCO)C(=O)/C=C\C(=O)O (configuration not stated) | -0.635 and -0.348
CC(C)CCN1CCc2nc(-c3ccccc3)c3c(c2C1)CO[C@@H](C)C3 | 0.554
C=CCN(CCCC)C(=O)C1N(c2ccc(CCO)cc2)C(=O)C2C(C(=O)O)C3C=CC21O3 (configuration not stated) | -1.5 and -1.42
C=C[C@H](OC)[C@@H](O)c1ccc(OCCO)cc1 | -1.34 and 2.11
C=C[C@H](C)[C@H](O)c1ccc(O)c2ccccc12 | 2.31 and -0.782
COC(=O)C1=C(C)N(Cc2ccccc2)[C@]23O[C@](C(=O)OC)(C(=O)N2[C@@H]1c1ccccc1)[C@H]1C(=O)N(c2ccccc2)C(=O)[C@H]13 | 0.798 and 0.258
CN1C(=O)C2CC=C([C@H]3Oc4ccccc4S(=O)(=O)N4CCC[C@@H]34)CC2C1=O (some centres not stated) | 0.009 and -0.183
CC(C)=NOC[C@@H](O)COCc1ccco1 | 1.27
CCOC(=O)NN=C1C[C@@H](O)[C@@H](O)[C@@H]2[C@@H]3C(=O)N(Cc4ccccc4)C(=O)[C@@H]3CC[C@@H]12 | 0.82
COC(=O)C1=C(C)N(Cc2ccccc2)[C@]23O[C@](C(=O)OC)(C(=O)N2[C@@H]1c1ccccc1)[C@H]1CCCC(=O)[C@H]13 | 0.677 and 1.34
C#CCCCON=C1C[C@@H](O)[C@@H](O)[C@@H]2[C@@H]3C(=O)N(C4CCCCC4)C(=O)[C@@H]3CC[C@H]12 | 1.31
C=C[C@@H](OC)[C@H](O)c1ccc(OC)c(O)c1 | 0.0608 and -0.368
CC(C)=NOCc1ccc(-c2cn([C@@H]3COC[C@H]3O)nn2)cc1 | 1.03
CO[C@@H]1C=CCC(=O)N2CCC[C@H]2C(=O)OC[C@H](C)C(=O)OC[C@H]1C | 0.761
CCCCCN1CC=CC23O[C@@H]4C=CCCOC(=O)C4[C@H]2C(=O)N(C(C)CO)[C@@H]3C1=O (some centres not stated) | 1.58 and 0.0947
COC(=O)[C@@]1(Cc2ccc(OC)cc2)[C@H]2c3cc(C(=O)N(C)C)n(Cc4ccc(O)c(OC)c4)c3C[C@H]2CN1C(=O)c1ccccc1 | 1.8 and 2.3
C=CCN(Cc1ccccc1)C(=O)C(c1cccs1)N(C(=O)/C=C\C(=O)O)c1ccc(CCO)cc1 (configuration not stated) | -1.02 and -0.261
CCN1C(=O)[C@H]2[C@H]3[C@H](O)[C@H](O)CC(=NOC)[C@@H]3CC[C@H]2C1=O | -0.121
C[N+](C)(C)CCCCNC(=O)[C@@H]1C[C@@H]2C(=O)N[C@@H](CCCC[N+](C)(C)C)C(=O)N2[C@@H]1c1cccc(OCCO)c1 | 2.73 and 2.55
CO[C@H]1COC(=O)CC=C[C@H](C)[C@H](OC)COC(=O)[C@@H](C)COC(=O)CC=C[C@@H]1C | 0.155 and -0.15
Cc1cc2c(nc1C)CCCN2CC(O)CN1CCCc2nc(-c3ccc(Br)cc3)ccc21 (configuration not stated) | 1.48 and 2.06
COC(=O)C1=C(C)N(Cc2ccccc2)C2=C(C(=O)c3ccccc3)[C@H](c3ccccc3)[C@@](O)(C(=O)OC)C(=O)N2[C@@H]1c1ccccc1 | 0.326 and -0.476
C#CCN1C(/C=C/c2ccccc2)C(=O)OC[C@H]1c1ccccc1 (some centres not stated) | 0.195 and 0.338
COC(=O)[C@@]1(Cc2ccccc2)[C@H]2c3cc(C(=O)N(C)C)n(Cc4ccc(C)c(F)c4F)c3C[C@H]2CN1C(=O)c1ccccc1 | 1.95 and 1.06
CCOC(=O)[C@@H]1CC2O[C@]23C[C@@H]1C(=O)N1CCC[C@@H]1[C@H]3O[Si](C)(C)C(C)(C)C (some centres not stated) | -0.423 and -0.146
C=CCN(CCCCC)C(=O)C(c1cccs1)N(C(=O)/C=C\C(=O)O)c1ccc(CCO)cc1 (configuration not stated) | -0.206 and -1.12
CC(CO)N1C(=O)[C@@H]2C3C(=O)OCCC=C[C@H]3OC23C=CCN(c2ccc4ccccc4c2)C(=O)[C@@H]13 (some centres not stated) | 0.62 and 1.59
